Reference: PubChem BioAssay (NCI)
This is part of a sample that, as a whole, favours compounds with a hit. Of some 83,000 tested, about 20% had one in any assay.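 How to read the values: 0–100, growth inhibition (40 = 60% inhibited); 0, no net growth; -100 to 0, cell death (-40 = 40% of starting cells died; -100 = all dead).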 Active and inactive are the calls of the source. Rule for the calls: active = growth percent below 10; inactive = the rest.

What was measured:
Experiment in all cases: NCI-60 one-dose screen, 48 h (100 = growth as untreated, 0 = no growth, -100 = all killed)
Conditions in all cases: 10 µM
[1] = tested on: T-47D breast
[2] = tested on: BT-549 breast
[3] = tested on: MDA-MB-435 melanoma
[4] = tested on: SW-620 colon
[5] = tested on: MCF7 breast
[6] = tested on: HCT-116 colon
[7] = tested on: HCC-2998 colon
[8] = tested on: KM12 colon

Measured: growth

COc1ccc(C2C=C(c3ccc(Cl)c(Cl)c3)N=C3SC(C)=CN32)cc1 (configuration not stated)
inactive: [1] 68.3% | [2] 89.9% | [3] 90.6% | [4] 91.4% | [5] 47.1% | [6] 14.4% | [7] 108% | [8] 81.6%

O=[N+]([O-])c1ccc(S(=O)(=O)OCCCCOS(=O)(=O)c2ccc([N+](=O)[O-])cc2)cc1
inactive: [1] 100% | [2] 106% | [3] 95.1% | [4] 102% | [5] 95.9% | [6] 108% | [7] 100% | [8] 107%

Cc1ccc(-c2cc(-c3cccc(Nc4ccnc5cc(Cl)ccc45)c3)nc3nc(N)[nH]c(=O)c23)cc1
inactive: [1] 35% | [2] 86.4% | [3] 99.8% | [4] 95.8% | [5] 72.5% | [6] 91.3% | [7] 91.5% | [8] 70.5%

COc1ccc(-c2ccc(-c3ccc(C(=N)N)c(F)c3)s2)cc1
active: [1] -64% | [2] -91.7% | [3] -79.5% | [4] -91% | [5] -70.6% | [6] -82.6% | [7] -83.9% | [8] -94.9%

O=C(c1ccc(Cl)cc1)c1no[n+]([O-])c1C(=O)c1ccc(Cl)cc1
inactive: [1] 89.6% | [2] 98.7% | [3] 89.8% | [4] 44.2% | [5] 92.1% | [6] 49% | [7] 113% | [8] 88.5%

O=C(O)CCCN1C(=O)NC2(C1=O)c1ccccc1-c1ccccc12
inactive: [1] 89.4% | [2] 96.7% | [3] 103% | [4] 104% | [5] 97.3% | [6] 95.6% | [7] 101% | [8] 102%

CN(C)c1ccc2c(c1)OC(N)=C(C#N)C2c1ccc2c(c1)CCO2 (configuration not stated)
active: [3] 0.989% | [6] 5.3%
inactive: [1] 66.8% | [2] 16.7% | [4] 31.9% | [5] 16.9% | [7] 36.8% | [8] 24.2%

CCCn1c(=O)c2c(nc(-c3cccc(OCCCCl)c3)n2C)n(CCC)c1=O
inactive: [1] 15.8% | [2] 67.9% | [3] 82.5% | [4] 76.6% | [5] 84.6% | [6] 36.4% | [7] 69.7% | [8] 76.2%

CCCCCCCCCCCC(=O)NCCCN(C)C
inactive: [1] 84.8% | [2] 70.5% | [3] 94.5% | [4] 102% | [5] 65.7% | [6] 67.6% | [7] 78.5% | [8] 104%

COC(=O)c1ccc(Cn2ccc(=O)[nH]c2=O)cc1
inactive: [1] 107% | [2] 113% | [3] 105% | [4] 110% | [5] 99.2% | [6] 104% | [7] 106% | [8] 103%

C#CCNCCCN1C(=O)c2ccc3c4c(ccc(c24)C1=O)C(=O)N(CCCNCC#C)C3=O
active: [1] -52.1% | [2] -93.8% | [3] -66.9% | [4] -59.8% | [5] -72.7% | [6] -25% | [7] -90% | [8] -80.4%

C[N+]1(CC2CO2)CCCCCC1 (configuration not stated)
inactive: [1] 116% | [2] 116% | [3] 102% | [4] 106% | [5] 107% | [6] 103% | [7] 112% | [8] 93.9%

NC1CCC(Nc2nc(NCc3cc(Cl)ccc3O)c3ncn(C4CCCC4)c3n2)CC1 (configuration not stated)
active: [1] -28% | [2] -21.2% | [3] -43.9% | [4] 3.11% | [5] -58.9% | [6] -17.6% | [7] -39.5% | [8] 1.98%

N#Cc1c2c([nH]c(=O)c1C(N)=O)CCCCC2
inactive: [1] 79.2% | [2] 100% | [3] 108% | [4] 101% | [5] 103% | [6] 91.8% | [7] 111% | [8] 106%
